This note sets out measurements from paper PMC5540273 (PLoS ONE, 2017).

Among the test systems are FGFR1; FGFR2; FGFR3; FGFR4; FGR; FLT1; FLT3-autoinhibited; FLT3; FLT4; FRK; FYN; GAK; GRK1; GRK4; GRK7; GSK3A; GSK3B.
Conditions in all cases: concentration: 1 μM, replicates: in singlicate; n = 1
The next test concerns T1, GCN2(Kin.Dom.2,S808G).
T1 construct: gene EIF2AK4

The test system of the next test is T2, GRK2.
T2 construct: gene ADRBK1

The next test deals with T3, GRK3.
T3 construct: gene ADRBK2
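Further: KINOMEscan kinase panel screen.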

As for `Nc1ncc(-c2cn[nH]c2)c2scc(-c3ccc4c(c3)CCN4C(=O)Cc3ccccc3)c12` [GSK2593067], the “%Inh” value with FGFR1 is listed as 37%; in the test with FGFR2, 31%; in the test on FGFR3, 19%; in the test on FGFR4, 0%; with FGR, 80%; in the test on FLT1 it was 83%. Moreover, the “%Inh” value is 13% in the test with FLT3-autoinhibited; 98.4% with FLT3; 43% in the test on FLT4; 38% in the test on FRK; 65% with FYN; 32% with GAK. The “%Inh” value stood at 97.8% with GCN2(Kin.Dom.2,S808G); 10% in the test with GRK1; 0% with GRK2; 0% in the test with GRK3; 0% in the test on GRK4; 0% in the test on GRK7. Moreover, the “%Inh” value stood at 2% in the test on GSK3A and 11% in the test with GSK3B.

Take `NCCC(NC(=O)c1cc(Br)c(-c2ccnc3[nH]ccc23)s1)c1ccccc1.O=C(O)C(F)(F)F.O=C(O)C(F)(F)F` (centres unmarked) [GSK1307810]: the “%Inh” value in the test on FGFR1 is reported as 73%; with FGFR2, 74%; in the test on FGFR3 it was 45%; in the test with FGFR4, 36%; in the test on FGR, 13%; with FLT1, 73%. In addition, the “%Inh” value with FLT3-autoinhibited is given as 25%; in the test on FLT3, 88%; with FLT4, 39%; in the test with FRK it was 22%; in the test on FYN, 0%; in the test on GAK, 83%. Further, the “%Inh” value is 0% with GCN2(Kin.Dom.2,S808G); 100% in the test on GRK1; 82% in the test on GRK2; 96.4% with GRK3; 72% with GRK4; 89% in the test with GRK7. Also, the figures for the “%Inh” value with GSK3A and in the test on GSK3B were 0% and 20%, respectively.

With `COc1cc(Nc2ccnc3cc(-c4ccncc4)ccc23)cc(OC)c1OC.Cl` [GW494610], the “%Inh” value in the test with FGFR1 amounted to 23%; in the test with FGFR2 it was 14%; with FGFR3 it was 15%; with FGFR4 it was 0%; in the test with FGR, 81%; in the test on FLT1 it was 21%. The “%Inh” value in the test on FLT3-autoinhibited worked out at 0%; in the test with FLT3, 3%; in the test on FLT4 it was 0%; with FRK, 44%; in the test with FYN, 75%; in the test on GAK, 84%. Moreover, the “%Inh” value in the test with GCN2(Kin.Dom.2,S808G) was found to be 0%; with GRK1, 4%; in the test on GRK2 it was 0%; in the test on GRK3, 35%; in the test with GRK4 it was 5%; in the test on GRK7, 0%. Further, the “%Inh” value in the test with GSK3A is 10%; with GSK3B, 0%.

In the case of `Cn1cc(-c2cnc(N)c3c(-c4ccc5c(c4)CCN5C(=O)Cc4ccccc4)csc23)cn1` [GSK2593074], the “%Inh” value was 28% in the test with FGFR1; 40% in the test with FGFR2; 49% in the test on FGFR3; 0% in the test on FGFR4; 75% with FGR; 79% in the test with FLT1. For the same compound, the “%Inh” value with FLT3-autoinhibited worked out at 0%; with FLT3, 99%; in the test with FLT4 it was 31%; with FRK, 38%; with FYN, 25%; in the test on GAK, 11%. Also, the “%Inh” value in the test on GCN2(Kin.Dom.2,S808G) stood at 91.2%; with GRK1, 0%; with GRK2, 0%; with GRK3, 0%; in the test on GRK4, 7%; in the test with GRK7, 6%. The “%Inh” value with GSK3A turned out to be 5%; in the test with GSK3B it was 0%.

Regarding `Cc1ccc(O)cc1Nc1ccnc2ccc(C(C)(C)C)cc12` [GW856805], the “%Inh” value was determined as 14% in the test with FGFR1; 28% with FGFR2; 0% with FGFR3; 0% in the test on FGFR4; 94.9% in the test on FGR; 26% in the test with FLT1. Further, the “%Inh” value in the test on FLT3-autoinhibited came to 0%; in the test with FLT3, 11%; with FLT4, 35%; in the test with FRK it was 98.9%; with FYN, 96.5%; in the test with GAK it was 61%. For the same compound, the “%Inh” value stood at 5% with GCN2(Kin.Dom.2,S808G); 28% with GRK1; 0% with GRK2; 28% in the test with GRK3; 17% with GRK4; 37% in the test with GRK7. Besides, the entries for the “%Inh” value in the test with GSK3A and in the test with GSK3B were 0% and 28%, respectively.

`COc1cccc(NC(=O)NCCNc2ccnc(Nc3ccc(F)cc3)n2)c1` [GSK1379879]: the “%Inh” value in the test on FGFR1 is on record as 0%; in the test on FGFR2, 53%; in the test with FGFR3, 2%; in the test on FGFR4, 9%; in the test on FGR it was 22%; in the test with FLT1 it was 15%. In addition, the “%Inh” value with FLT3-autoinhibited is reported as 0%; in the test with FLT3 it was 0%; with FLT4, 0%; in the test with FRK, 11%; with FYN, 0%; in the test on GAK, 0%. The “%Inh” value was determined as 0% in the test with GCN2(Kin.Dom.2,S808G); 0% with GRK1; 0% in the test with GRK2; 68% with GRK3; 0% in the test on GRK4; 0% in the test with GRK7. Besides, the “%Inh” value with GSK3A was found to be 11%; in the test on GSK3B, 16%.

Consider `COC(=O)Nc1nc2ccc(Oc3ccc(CC(=O)Nc4cc(C(F)(F)F)ccc4F)cc3)cc2[nH]1` [GW680903], for which the “%Inh” value with FGFR1 came to 0%; in the test on FGFR2, 6%; in the test on FGFR3, 8%; in the test with FGFR4, 4%; with FGR, 10%; in the test on FLT1, 93%. Further, the “%Inh” value stood at 20% in the test on FLT3-autoinhibited; 99.3% in the test on FLT3; 72% in the test on FLT4; 19% in the test with FRK; 37% in the test with FYN; 0% with GAK. Moreover, the “%Inh” value in the test on GCN2(Kin.Dom.2,S808G) is 2%; in the test with GRK1 it was 0%; with GRK2 it was 0%; in the test with GRK3, 66%; in the test with GRK4, 0%; with GRK7, 0%. Further, the “%Inh” value is on record as 5% with GSK3A and 0% in the test on GSK3B.

For the compound `Cc1cccc(Nc2nc(NCCN)ncc2C(N)=O)c1` [GSK1292139], the “%Inh” value with FGFR1 was found to be 0%; in the test on FGFR2 it was 0%; in the test on FGFR3 it was 0%; in the test on FGFR4, 0%; in the test on FGR, 49%; with FLT1 it was 7%. Besides, the “%Inh” value in the test on FLT3-autoinhibited was determined as 15%; in the test with FLT3, 13%; in the test with FLT4, 0%; in the test on FRK, 0%; with FYN, 48%; in the test on GAK, 65%. Further, the “%Inh” value is 41% in the test with GCN2(Kin.Dom.2,S808G); 0% in the test with GRK1; 0% in the test on GRK2; 0% in the test on GRK3; 15% in the test with GRK4; 0% with GRK7. Besides, the “%Inh” value in the test on GSK3A was 6%; in the test on GSK3B, 11%.

For the compound `CC(C)c1nc(-c2ccc(F)c(NS(=O)(=O)c3c(F)cccc3F)c2)c(-c2ccnc(Nc3ccc(N4CCOCC4)nc3)n2)s1` [GSK1804250], the “%Inh” value in the test on FGFR1 is given as 24%; with FGFR2 it was 11%; with FGFR3, 8%; in the test on FGFR4, 0%; with FGR, 97.7%; in the test with FLT1, 88%. Further, the “%Inh” value in the test with FLT3-autoinhibited is on record as 0%; with FLT3, 12%; in the test on FLT4 it was 97.3%; in the test on FRK, 89%; in the test with FYN, 95.9%; with GAK, 92.1%. Moreover, the “%Inh” value in the test with GCN2(Kin.Dom.2,S808G) is recorded as 100%; with GRK1, 0%; in the test with GRK2, 6%; in the test on GRK3, 7%; in the test on GRK4, 9%; in the test on GRK7, 0%. Also, the “%Inh” value in the test with GSK3A is recorded as 40%; in the test with GSK3B it was 23%.

Turning to `CC(C)(C)c1ccc(C(=O)Nc2cn3cc(-n4ccnc4)ccc3n2)cc1`, the “%Inh” value is 0% in the test on FGFR1; 22% in the test with FGFR2; 11% with FGFR3; 7% with FGFR4; 0% in the test with FGR; 0% in the test on FLT1. Also, the “%Inh” value in the test with FLT3-autoinhibited turned out to be 21%; in the test on FLT3 it was 71%; in the test with FLT4, 0%; in the test with FRK, 10%; in the test on FYN, 21%; with GAK it was 0%. The “%Inh” value with GCN2(Kin.Dom.2,S808G) was 27%; in the test on GRK1, 42%; with GRK2, 51%; in the test with GRK3, 0%; in the test on GRK4, 12%; in the test on GRK7 it was 21%. For the same compound, the “%Inh” value worked out at 2% in the test with GSK3A and 14% with GSK3B.
